Molecules are shown by their SMILES. Screen size: about 360,000 compounds; about 740 (0.21%) were called active. About 2% were inconclusive and are not listed. The call rests on the fitted dose curve; in most records, active means well fitted inhibition curve with a large enough effect; inconclusive means small, poorly fitted or top-dose-only effect; inactive means no such curve, though single readings can be large or run the other way. Shown is part of a subset that was picked to be rich in actives. Entries that show only a call come without a potency.
Potency means the concentration at half of the fitted maximal effect.

The assay concerns Plasmodium falciparum AMA1 (3D7) - RON2 peptide interaction. The assay can be described thus: qHTS for Inhibitors of AMA1-RON; Towards Development of Antimalarial Drug Lead: Primary Screen. Further: nearly all actives have a fitted effect of over 45% in size. To be noted: AlphaScreen AMA1-biotinylated RON2 peptide binding; series mostly up to 58.2 µM. From the text: Plasmodium, the causative agent of malaria, is one of the world's deadliest parasitic diseases. Currently there is no vaccine available and there is widespread resistance to common anti-malarial drugs. This warrants novel, alternative approaches for developing improved therapy. During infection, one such essential interaction is between two parasite proteins, the apical membrane antigen1 (AMA1) that is translocated onto the merozoite surface and the rhoptry neck protein 2 (RON2), which is transferred to the red blood cells (RBC) membrane during invasion (Besteiro et.al., 2009). Recently, the Miller lab has shown that the interaction between AMA1 and RON2 is essential for junction formation of the parasite with the host cell (Srinivasan et.al., 2011). The binding of the RON2 peptide to the hydrophobic pocket in AMA triggers the formation of the moving junction which provides a firm anchor for the parasite to pull itself into the RBC using its actin-myosin motor; an irreversible step that commits the parasite for invasion. Only one AMA1 and RON2 genes exists in Plasmodium and there are no alternate pathways. Moreover, the region corresponding to RON2 peptide is conserved in all P. falciparum isolates for which sequences are available. The key residues in the AMA1 hydrophobic pocket that binds RON2 are also conserved and indicate a functional constraint governing this essential step in invasion since a short RON2 peptide (RON2L) corresponding to the binding region on AMA1 is sufficient to compete with the native RON2 protein and inhibits invasion (Tonkin et.al, 2011). Therefore, developing small molecule inhibitors of this interaction offers a promising target opening a new arena for anti-malarial therapeutics drug design.
In collaboration with the Miller lab, a quantitative High Throughput Screen using the AlphScreen technology was developed using a recombinant his-tagged AMA1 and a biotinylated RON2 peptide. This fluorescent screen was assayed against the NIH Molecular Libraries Small Molecule Repository (MLSMR). Inhibition of this protein-protein interaction is the desired outcome of this assay. However, due the limitations of this AlphaScreen assay, a large number of artifacts were observed. An AlphaScreen counterscreen was run to identify the true inhibitors, triage compound activity, and weed out false positives.
NIH Chemical Genomics Center [NCGC]
NIH Molecular Libraries Probe Centers Network [MLPCN]
Assay Submitter (PI): Louis Miller, National Institute of Allergy and Infectious Disease (NIAID)
Two microliters of his-tagged AMA1 3D7 allele protein (final concentration 25 nM) was dispensed into a 1,536-well assay plate. Small molecules and positive control peptides were pin-transferred (23 nL or 46 nL) via Kalypsys pin-tool equipped with a 1,536-pin array, resulting in final compound and peptide concentration ranges of 91.5 nM - 57.2 µM, and 15.6 nM - 2.00 µM, respectively. Unlabeled RON2 peptide or R1 peptide ([…]) that specifically binds the 3D7 AMA1 was used as a positive control that inhibited the binding of RON2L to AMA1. After 15 minutes incubation, 1 uL of biotinylated RON2 peptide (final concentration 25 nM) or buffer were dispensed and the assay plate was incubated for an additional 30 minutes at room temperature and protected from light. This was followed by an addition of 1 uL mixture of donor and acceptor beads (10 ug/mL final concentrations for each). The plates were incubated for 30 min at room temperature and read using the EnVision(R) plate reader (PerkinElmer). Maximum inhibition response was normalized to the positive control signal while no inhibition response was normalized to the DMSO treated wells.
A general note: In qHTS, concentration-response curves come from the screen itself.
In the case of `CC(C)(C)c1ccc(NC(=O)COC(=O)CCc2nc3ccccc3c(=O)[nH]2)cc1`, the Potency result is “inactive”. In the case of `CC1CCC(NC(=O)CN(C)S(=O)(=O)c2ccc3c(c2)c(=O)n(C)c(=O)n3C)CC1` (stereo unspecified), the Potency result was “inactive”.

Regarding `Cc1cc(C)cc(NC(=O)N2CCC(NC(=O)c3ccc(F)cc3)CC2)c1`, the Potency entry was “inactive”. Regarding `COc1ccc(CN2C(=O)C(C)S/C2=N/N=C/c2ccco2)cc1` (stereo unspecified), the Potency result was “inactive”.

As for `CC(C)NC(=S)NN=C1CCCCCCCCCCC1`, the Potency result was “inactive”.

Turning to `CN1OC[C@@H]2CN(S(=O)(=O)c3cccc(C(F)(F)F)c3)[C@H](c3ccc(-c4cc5ccccc5o4)cc3)C[C@@H]21`, the Potency entry was “inactive”. On to `C/C=C/C=C/C(=O)OCC(=O)Nc1ccc(Cl)cc1`, for which the Potency entry is “inactive”. Consider `NC(=S)Nc1c(Cl)cccc1Cl`, for which the Potency entry was “inactive”. As to `COc1ccc(CCNC(=O)C(=O)NCC2OCCN2S(=O)(=O)c2ccc(OC)c(C)c2)cc1` (stereo unspecified), the Potency result was “inactive”. Take `O=C(Nc1cccc(S(=O)(=O)NC2=NCCC2)c1)C1CCCCC1`: the Potency result is “inactive”. `CCN(C(=O)COC(=O)c1sccc1C)c1c(N)n(Cc2ccccc2)c(=O)[nH]c1=O`: the Potency entry is “inactive”. In the case of `O=C(O)c1ccc2c(=O)n3c(nc2c1)/C(=C/c1ccc(OC(F)F)cc1OC(F)F)CC3`, the Potency was 20 µM (active). Take `COc1ccc(C2CC(c3ccc(C)cc3)Nc3nc(N)nn32)cc1` (stereo unspecified): the Potency is 3.16 µM (active). As to `CCCCC(=O)NNC(=S)NC(=O)C(c1ccccc1)c1ccccc1`, the Potency result is “inactive”. Consider `Cc1ccc(S(=O)(=O)N2CCCCC2)cc1NC(=O)CCNC(=O)c1ccccc1`, for which the Potency entry was “inactive”.

For `COc1ccccc1/C=C/C=N/NC(=O)CN1CCN(Cc2ccccc2)CC1`, the Potency entry is “inactive”.

For the compound `N#Cc1ccc(/C=C2\CCn3c2nc2cc(C(=O)O)ccc2c3=O)cc1`, the Potency entry was “inactive”.

With `Cc1coc(C)c1C(=O)CC1(O)C(=O)N(C)c2ccc(Cl)cc21` (stereo unspecified), the Potency entry is “inactive”. For `CCC(=C/c1sc2ccc3ccccc3c2[n+]1C)/C=C1\Sc2ccc3ccccc3c2N1C` the value was 35.5 µM (active); for `c1ccc(CCC2=NCCn3cccc32)cc1`, “inactive”. Regarding `CC(C)NC(=O)NCCCCCCS(C)=O` (stereo unspecified), the Potency entry was “inactive”. In the case of `OCC#CC[N+]1(CC#Cc2ccccc2)CCCC1`, the Potency result was “inactive”. Next, `CN(C)c1ccc(C(CC(=O)O)C(=O)O)cc1` (stereo unspecified): “inactive”; `CCOC(=O)c1c(-n2cnnn2)sc(C)c1C`: “inactive”; `Cc1cc(O)c(C(=O)/C=C/c2c(F)c(F)c(F)c(F)c2F)c(=O)o1`: “inactive”. `CC1(C(=O)NCC2CCOCC2)Cc2c(-c3cccc(C(N)=O)c3)ccnc2O1` (stereo unspecified): the Potency result was “inactive”. Consider `Cc1ccc(NC(=O)COC(=O)CCc2nc3ccccc3n2-c2ccccc2)c(C)c1`, for which the Potency entry is “inactive”.

`COc1cc(Cl)c(C)cc1NC(=O)CSc1nnc(-c2ccco2)n1CC(C)C`: the Potency result is “inactive”. As to `Cc1ccc(/C=C2\CCn3c2nc2cc(C(=O)O)ccc2c3=O)c(C)c1`, the Potency entry is “inactive”. Consider `O=S(=O)(c1ccc(Br)cc1)c1nc(-c2ccccc2)oc1NCc1cccnc1`, for which the Potency entry is “inactive”. Next, `Cc1noc(C)c1S(=O)(=O)N(C)Cc1ccccc1`: “inactive”; `CCNC(=O)N1CCNC(=O)C1CC(=O)Nc1ccc(C(=O)OCC)cc1` (stereo unspecified): “inactive”.

Take `COCCCNC(=O)c1c(F)c(F)c(F)c(F)c1F`: the Potency result was “inactive”. As for `Cc1ccc(NC(=O)CN2CCCCC2)c2c1CC(C)(C)O2`, the Potency entry is “inactive”.

As to `CC1CCCN(C(=O)Cn2c(=O)oc3ccccc32)C1` (stereo unspecified), the Potency result is “inactive”.

With `CN(C)/C=C(/C(=O)c1ccc(F)cc1)S(=O)(=O)c1ccc(F)cc1`, the Potency result is “inactive”. With `CN(C(=O)CN(CCO)CC(=O)N(C)C(C)(C)Cc1ccccc1)C(C)(C)Cc1ccccc1`, the Potency result was “inactive”. Take `O=c1ccc2cc(S(=O)(=O)NCCCc3ccccc3)ccc2[nH]1`: the Potency entry is “inactive”. Next, `O=C(COC(=O)CNS(=O)(=O)c1ccccc1)NC12CC3CC(CC(C3)C1)C2`: “inactive”; `CC(C)NC(=O)Nc1ccc2c(c1)C(=O)N([C@H](C)CO)C[C@H](C)[C@@H](CN(C)Cc1ccc(C(F)(F)F)cc1)OCCCC[C@@H](C)O2`: “inactive”. In the case of `CCOc1ccccc1-n1c(SCC(=O)NCc2ccco2)nnc1-c1ccncc1`, the Potency entry is “inactive”. Regarding `COc1cccc(-c2ccc3c(c2)N(Cc2ccccc2OC)C(=O)C(C)S3)c1` (stereo unspecified), the Potency result is “inactive”.

As to `CN(Cc1ccccc1F)c1cc2c(c3c1ccn3C)C1CCC2O1` (stereo unspecified), the Potency was 31.6 µM (active). On to `CCn1c(SCC(=O)Nc2cc(C)c(Cl)cc2OC)nnc1-c1ccco1`, for which the Potency is 33.6 µM (active). Next, `CCn1c(SCC(=O)NC2=NCCS2)nnc1C(C)NC(=O)c1ccccc1F` (stereo unspecified): “inactive”; `Nc1ccc2c(c1)C(=Cc1cccnc1)c1ccccc1-2`: 20 µM (active). Turning to `CC(C)CC(=O)N1CCN(Cc2ccccc2Br)CC1`, the Potency was 20 µM (active).

Consider `Oc1ccc2ccccc2c1N=Nc1nccs1`, for which the Potency was 28.2 µM (active). For `COc1ccc(CNC(=O)COC(=O)C2=Cc3ccccc3OC2)cc1`, the Potency entry was “inactive”. Take `CC(C)CCNC(=O)Cn1c(=O)oc2cc(S(=O)(=O)N3CC(C)CC(C)C3)ccc21` (stereo unspecified): the Potency result is “inactive”. Regarding `CCC1SC2=NCCN2C1(O)c1ccc(Cl)cc1` (stereo unspecified), the Potency entry is “inactive”. With `Cc1ccc(C(C(=O)NC2CCCCC2)N(C(=O)c2csnn2)C2CC2)o1` (stereo unspecified), the Potency entry was “inactive”.

With `COc1ccc(NC(=O)NC2CC3CCCC(C2)N3Cc2ccccc2)cc1` (stereo unspecified), the Potency result was “inactive”.

On to `CN(Cc1c(F)cccc1Cl)C(=O)COC(=O)Cn1cnc2ccccc2c1=O`, for which the Potency result is “inactive”. `CC(=O)Nc1ccc(S(=O)(=O)Nc2nc3n(n2)C(c2ccccc2)CC(=O)N3)cc1` (stereo unspecified): the Potency entry is “inactive”. Consider `COC(=O)Nc1ncc(CN2CCCCC2)s1`, for which the Potency entry was “inactive”. For the compound `O=[N+]([O-])c1ccc(Sc2n[nH]c(-c3ccco3)n2)nc1`, the Potency entry is “inactive”. As to `Cc1ccc(N(C(=O)Cc2cccs2)C(C(=O)NCC2CCCO2)c2ccncc2)cc1` (stereo unspecified), the Potency entry was “inactive”.

With `O=C(CC[C@H]1O[C@@H](n2ccc(=O)[nH]c2=O)[C@H](O)[C@@H]1O)N[C@H](Cc1ccccc1)C(=O)NCCCN1CCCC1=O`, the Potency entry is “inactive”. For `O=C(NC(=O)c1ccc(Cl)c(Cl)c1)OC1CCS(=O)(=O)C1` (stereo unspecified), the Potency result is “inactive”. Next, `Cc1ccc(-c2nnn(CC(=O)N(CCO)C(C(=O)NC(C)(C)C)c3ccncc3)n2)cc1` (stereo unspecified): “inactive”.

The values are drawn from PubChem BioAssay AID720542 (National Center for Advancing Translational Sciences (NCATS), 2013).
